Records with an inconclusive call do not appear. Activity calls are given as the source filed them. Calls follow the shape of the full dose curve.
molecular target: Bile acid receptor (Homo sapiens) (UniProt Q96RI1); assay: qHTS assay for small molecule antagonists of farnesoid X receptor signaling (AID 588526); conditions: HEK293T FXR-UAS-bla, beta-lactamase ratio, antagonist mode; series mostly up to 76.7 µM; activity change, negative = inhibition: at the top concentration
Text: NIH Chemical Genomics Center [NCGC] U.S. Environmental Protection Agency [EPA] National Institutes of Environmental Health Sciences [NIEHS] National Toxicology Program [NTP] NCGC Assay Overview The farnesoid-X-receptor (FXR), a nuclear hormone receptor is highly expressed in liver, intestine, kidney and adrenal cortex. Natural ligands of FXR are the bile acids (Cholic acid, Chenodeoxy cholic acid etc). It is an important regulator of diverse metabolic pathways, including the bile acid homeostasis, lipid and glucose metabolisms. FXR regulates the expression of target genes by binding either as a monomer or as a heterodimer with RXR (retinoid X receptor). As FXR regulates a large number of target genes involved in bile acid, lipoprotein and glucose metabolisms, it is a potential pharmacological target for bile acid and lipid disorders. Thus screening environmental chemicals on FXR signaling can be used for the studies focused on metabolic syndrome, hepatic and intestinal toxicity etc.
NCGC Assay Protocol Summary Using a beta-lactamase reporter-gene under control of Farnesoid X receptor (FXR) response element, a cell-based assay [GeneBLAzer FXR-UAS-bla assay developed by Invitrogen] was used to measure FXR ligands signaling. GeneBLAzer FXR-UAS-bla HEK293T cells were used with assay medium containing 10% dialyzed FBS. The assay was performed in clear bottom black Greiner 1536-well plates. Guggulsterone were used in the screen as the positive control. Library compounds were measured for their ability to inhibit the reporter gene activity. Compounds were screened in a titration series in 1536-well format. The fluorescence intensity (405 nm excitation, 460/530 nm emission) was measured using an EnVision plate reader. Data was normalized relative to Chenodeoxycholic acid (50 uM, 100%), and DMSO only wells (basal, 0%). Concentration-response titration points for each compound were fitted to the Hill equation yielding concentrations of half-maximal inhibition (IC50) and maximal response (efficacy) values. qHTS protocol for FXR beta-lactamase assay in antagonist mode [Step] [Parameter] [Value] [Description] 1. Reagent; 5 uL; 5000 cells/well 2. Incubation; 37 C for 5-7 hrs 3. Compounds; 23 nL; 0.59 nM to 92 uM 4. Controls (Guggulsterone, FXR antagonist); 23 nL, - One column of dose response, start 200 uM, 1:2 dilutions in duplicates 5. Agonist (Stimulator); 1uL; Chenodeoxycholic acid at 100 uM and 50 uM final concentrations 6. Incubation; 37 C for 16 hrs 7. Detection reagent; 1 uL of CCF4-dye 8. Incubation; RT for 2 hrs 9. Detection; Fluorescence; Envision plate reader
% is scaled to controls: 0 for no effect and ±100 for the full control effect; potency is read from the fitted curve at half-maximal effect.

Sequence of Bile acid receptor (Homo sapiens) (Q96RI1 whole entry, looked up): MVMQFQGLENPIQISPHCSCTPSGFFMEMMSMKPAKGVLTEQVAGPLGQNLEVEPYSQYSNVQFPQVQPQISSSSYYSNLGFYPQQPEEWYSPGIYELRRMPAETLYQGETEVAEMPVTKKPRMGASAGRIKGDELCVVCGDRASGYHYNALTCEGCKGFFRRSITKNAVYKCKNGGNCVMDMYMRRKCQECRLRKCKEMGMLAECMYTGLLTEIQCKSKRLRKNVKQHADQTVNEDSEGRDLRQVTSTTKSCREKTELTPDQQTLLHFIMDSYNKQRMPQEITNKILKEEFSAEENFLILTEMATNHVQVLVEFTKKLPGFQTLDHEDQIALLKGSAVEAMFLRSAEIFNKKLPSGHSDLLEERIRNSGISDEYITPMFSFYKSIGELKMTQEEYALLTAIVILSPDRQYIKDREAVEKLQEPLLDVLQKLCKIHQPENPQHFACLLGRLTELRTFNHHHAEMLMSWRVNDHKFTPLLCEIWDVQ

Row | Compound | activity change, negative = inhibition | Potency
1 | Cc1c(COC(=O)C2C(/C=C(\Cl)C(F)(F)F)C2(C)C)cccc1-c1ccccc1 (stereo not given) | -14.4% (inactive) | 
2 | N#Cc1cc(Br)c(O)c(Br)c1 | -5.72% (inactive) | 
3 | O=C1NCCN1Cc1ccc(Cl)nc1 | 8.63% (inactive) | 
4 | CC(C)N(C(=O)COc1nnc(C(F)(F)F)s1)c1ccc(F)cc1 | -16.3% (inactive) | 
5 | C=CC1(C)OC(=O)N(c2cc(Cl)cc(Cl)c2)C1=O (stereo not given) | 5.5% (inactive) | 
6 | CCOP(=O)(OCC)Oc1cc(C)nc(C(C)C)n1 | -24.6% (inactive) | 
7 | Oc1ccc(C2(c3ccc(O)cc3)c3ccccc3-c3ccccc32)cc1 |  | 28.2 µM (active)
8 | CCC(C)c1ccc(O)cc1 (stereo not given) | -7.28% (inactive) | 
9 | CNC(=O)/C=C(\C)OP(=O)(OC)OC | 3.98% (inactive) | 
10 | CCCC1COC(Cn2cncn2)(c2ccc(Cl)cc2Cl)O1 (stereo not given) |  | inactive
11 | CCCCCCCCCCCCCCC(Br)C(=O)O (stereo not given) | -0.77% (inactive) | 
12 | CCOP(N)(=O)Oc1ccc(SC)c(C)c1 (stereo not given) | 15.6% (inactive) | 
13 | NS(=O)(=O)C(F)(F)C(F)(F)C(F)(F)C(F)(F)C(F)(F)C(F)(F)C(F)(F)C(F)(F)F | -1.41% (inactive) | 
14 | C[Si](Cn1cncn1)(c1ccc(F)cc1)c1ccc(F)cc1 |  | 22.4 µM (active)
15 | CCC[CH2][Sn]([CH2]CCC)([O]C(C)=O)[O]C(C)=O |  | 12.6 µM (active)
16 | CC(C)(C)C(O)C(Oc1ccc(-c2ccccc2)cc1)n1cncn1 (stereo not given) | -0.112% (inactive) | 
17 | CN(C)c1nc(=O)n(C2CCCCC2)c(=O)n1C | 4.43% (inactive) | 
18 | COC(=O)C(C)Oc1ccc(Oc2ccc(Cl)cc2Cl)cc1 (stereo not given) | -0.87% (inactive) | 
19 | CCSCCSP(=O)(OC)OC | 17% (inactive) | 
20 | CC(C)C1(C)N=C(c2nc3ccccc3cc2C(=O)O)NC1=O (stereo not given) | 2.67% (inactive) | 

Row | Compound | activity change, negative = inhibition | Potency
21 | CC1(C)[C@H](C(=O)O[C@H](C#N)c2cccc(Oc3ccccc3)c2)[C@@H]1/C=C(\Cl)C(F)(F)F | -13.1% (inactive) | 
22 | O=[N+]([O-])c1ccc(Nc2ccccc2)cc1 | -28.1% (inactive) | 
23 | CCCCC(CC)C(=O)Cl (stereo not given) | -5.86% (inactive) | 
24 | CCOP(=O)(NC(C)C)Oc1ccc(S(C)(=O)=O)c(C)c1 (stereo not given) | 17.6% (inactive) | 
25 | CN1COCN(Cc2cnc(Cl)s2)/C1=N\[N+](=O)[O-] | 4.26% (inactive) | 
26 | C=CCC1=C(C)[C@@H](OC(=O)[C@@H]2[C@@H](C=C(C)C)C2(C)C)CC1=O | -27% (inactive) | 
27 | CCC(C)n1c(=O)[nH]c(C)c(Br)c1=O (stereo not given) | 5.8% (inactive) | 
28 | COC(=O)c1ccccc1S(=O)(=O)NC(=O)Nc1nc(C)nc(OC)n1 | -14.8% (inactive) | 
29 | CCc1cc(C)cc(CC)c1-c1c(OC(=O)C(C)(C)C)n2n(c1=O)CCOCC2 | 8.61% (inactive) | 
30 | CC(Oc1cccc(Cl)c1)C(=O)O (stereo not given) | 0.405% (inactive) | 
31 | COC(=O)c1ccccc1S(=O)(=O)NC(=O)N(C)c1nc(C)nc(OC)n1 | 2.17% (inactive) | 
32 | CCOc1ccc(C(C)(C)COCc2cccc(Oc3ccccc3)c2)cc1 | -9.67% (inactive) | 
33 | CC1CCCCC1NC(=O)Nc1ccccc1 (stereo not given) | -5.26% (inactive) | 
34 | CCSC(=O)N(CC)C1CCCCC1 | -18% (inactive) | 
35 | CC1(c2ccc(Oc3ccccc3)cc2)OC(=O)N(Nc2ccccc2)C1=O (stereo not given) |  | 35.5 µM (active)
36 | CNC(=O)Oc1cccc2c1OC(C)(C)C2O (stereo not given) | 1.17% (inactive) | 
37 | CCOP(=O)(OCC)SCSP(=S)(OCC)OCC | -10.9% (inactive) | 
38 | CCOP(=S)(NC(C)C)Oc1ccccc1C(=O)OC(C)C (stereo not given) | -18% (inactive) | 
39 | CN(C)P(=O)(N(C)C)N(C)C | 5.07% (inactive) | 
40 | COCC(=O)N(c1c(C)cccc1C)[C@H](C)C(=O)OC | 0.126% (inactive) | 

Reference: PubChem BioAssay (NCATS)
